Measured values reported in ChEMBL document CHEMBL1961873, “Compounds: GSK PKIS; Assays: Nanosyn kinase panel” (2012).
Where “and” joins values, the source holds several entries; their conditions need not be identical. Identical values can stand only once.

Assays:
[1] = molecular target: CDK3/Cyclin E (Homo sapiens) (UniProt P24864+Q00526); conditions: at 1 µM;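 note: each figure is a mean percent inhibition of the CDK3/cyclin E complex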
[2] = molecular target: Cyclin-dependent kinase 4 (Homo sapiens) (UniProt P11802); conditions: at 0.1 µM
[3] = molecular target: Cyclin-dependent kinase 4 (Homo sapiens) (UniProt P11802); conditions: at 1 µM
[4] = molecular target: Cyclin-dependent kinase 5 (Homo sapiens) (UniProt Q00535); conditions: at 0.1 µM
[5] = molecular target: Cyclin-dependent kinase 5 (Homo sapiens) (UniProt Q00535); conditions: at 1 µM
[6] = molecular target: Cyclin-dependent kinase 6 (Homo sapiens) (UniProt Q00534); conditions: at 0.1 µM
[7] = molecular target: Cyclin-dependent kinase 6 (Homo sapiens) (UniProt Q00534); conditions: at 1 µM
[8] = molecular target: Dual specificity protein kinase CLK2 (Homo sapiens) (UniProt P49760); conditions: at 0.1 µM
[9] = molecular target: Dual specificity protein kinase CLK2 (Homo sapiens) (UniProt P49760); conditions: at 1 µM
[10] = molecular target: Dual specificity protein kinase CLK3 (Homo sapiens) (UniProt P49761); conditions: at 0.1 µM
[11] = molecular target: Dual specificity protein kinase CLK3 (Homo sapiens) (UniProt P49761); conditions: at 1 µM
[12] = molecular target: Dual specificity tyrosine-phosphorylation-regulated kinase 1A (Homo sapiens) (UniProt Q13627); conditions: at 0.1 µM
[13] = molecular target: Dual specificity tyrosine-phosphorylation-regulated kinase 1A (Homo sapiens) (UniProt Q13627); conditions: at 1 µM
[14] = molecular target: Dual specificity tyrosine-phosphorylation-regulated kinase 1B (Homo sapiens) (UniProt Q9Y463); conditions: at 0.1 µM
[15] = molecular target: Dual specificity tyrosine-phosphorylation-regulated kinase 1B (Homo sapiens) (UniProt Q9Y463); conditions: at 1 µM
[16] = molecular target: T1, Dual specificity tyrosine-phosphorylation-regulated kinase 2 (Homo sapiens) (UniProt Q92630); conditions: at 0.1 µM
T1 sequence (whole entry): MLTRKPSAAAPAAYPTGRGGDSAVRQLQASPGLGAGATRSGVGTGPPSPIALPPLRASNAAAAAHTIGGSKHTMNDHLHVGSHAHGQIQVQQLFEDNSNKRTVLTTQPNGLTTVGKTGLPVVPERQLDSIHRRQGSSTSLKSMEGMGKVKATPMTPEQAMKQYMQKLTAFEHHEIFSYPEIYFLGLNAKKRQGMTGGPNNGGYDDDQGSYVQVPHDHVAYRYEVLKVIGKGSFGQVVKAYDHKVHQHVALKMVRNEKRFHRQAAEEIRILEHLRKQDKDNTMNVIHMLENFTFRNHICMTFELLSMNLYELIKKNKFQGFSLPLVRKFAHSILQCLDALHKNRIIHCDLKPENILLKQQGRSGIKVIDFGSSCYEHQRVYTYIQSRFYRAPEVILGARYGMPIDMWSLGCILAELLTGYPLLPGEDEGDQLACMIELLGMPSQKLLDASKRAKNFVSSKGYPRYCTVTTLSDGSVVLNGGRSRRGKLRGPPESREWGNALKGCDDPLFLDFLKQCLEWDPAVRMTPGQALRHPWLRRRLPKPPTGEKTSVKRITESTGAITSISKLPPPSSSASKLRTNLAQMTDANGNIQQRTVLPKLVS

[17] = molecular target: T1, Dual specificity tyrosine-phosphorylation-regulated kinase 2 (Homo sapiens); conditions: at 1 µM
[18] = molecular target: Glycogen synthase kinase-3 alpha (Homo sapiens) (UniProt P49840); conditions: at 0.1 µM
[19] = molecular target: Glycogen synthase kinase-3 alpha (Homo sapiens) (UniProt P49840); conditions: at 1 µM
[20] = molecular target: Glycogen synthase kinase-3 beta (Homo sapiens) (UniProt P49841); conditions: at 0.1 µM;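 note: values are mean percent inhibition of GSK3B activity, from the GSK Published Kinase Inhibitor Set (PKIS) screening dataset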
Chain of Glycogen synthase kinase-3 beta (Homo sapiens) (P49841 whole entry, looked up): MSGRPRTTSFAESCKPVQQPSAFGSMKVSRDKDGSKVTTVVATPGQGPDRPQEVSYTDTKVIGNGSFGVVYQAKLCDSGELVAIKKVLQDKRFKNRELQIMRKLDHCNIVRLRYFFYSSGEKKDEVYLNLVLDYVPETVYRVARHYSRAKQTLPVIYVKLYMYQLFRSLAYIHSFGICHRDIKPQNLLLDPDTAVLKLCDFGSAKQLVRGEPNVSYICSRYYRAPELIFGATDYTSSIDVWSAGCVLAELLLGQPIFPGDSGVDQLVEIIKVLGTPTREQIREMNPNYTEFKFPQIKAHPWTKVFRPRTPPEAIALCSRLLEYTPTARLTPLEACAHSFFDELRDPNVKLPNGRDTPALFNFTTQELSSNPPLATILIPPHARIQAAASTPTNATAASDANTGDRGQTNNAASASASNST

Chain of Dual specificity tyrosine-phosphorylation-regulated kinase 1B (Homo sapiens) (Q9Y463 whole entry, looked up): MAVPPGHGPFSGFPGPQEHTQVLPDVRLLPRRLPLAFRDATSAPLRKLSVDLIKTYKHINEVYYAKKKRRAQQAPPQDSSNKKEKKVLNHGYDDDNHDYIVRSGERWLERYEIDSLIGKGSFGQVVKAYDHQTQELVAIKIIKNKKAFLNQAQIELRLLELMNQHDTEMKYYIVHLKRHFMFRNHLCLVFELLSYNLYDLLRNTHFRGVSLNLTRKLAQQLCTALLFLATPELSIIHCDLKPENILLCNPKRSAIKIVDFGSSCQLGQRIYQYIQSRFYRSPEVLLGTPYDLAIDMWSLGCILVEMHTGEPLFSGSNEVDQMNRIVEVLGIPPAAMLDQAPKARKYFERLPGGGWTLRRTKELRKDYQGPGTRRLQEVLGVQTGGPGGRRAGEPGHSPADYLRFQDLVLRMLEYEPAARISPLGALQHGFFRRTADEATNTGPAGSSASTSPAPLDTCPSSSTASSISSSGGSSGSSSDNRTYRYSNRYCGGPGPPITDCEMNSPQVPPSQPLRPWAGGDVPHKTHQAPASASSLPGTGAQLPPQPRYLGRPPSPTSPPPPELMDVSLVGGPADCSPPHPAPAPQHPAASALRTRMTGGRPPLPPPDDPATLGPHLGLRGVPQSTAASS
Chain of Cyclin-dependent kinase 4 (Homo sapiens) (P11802 whole entry): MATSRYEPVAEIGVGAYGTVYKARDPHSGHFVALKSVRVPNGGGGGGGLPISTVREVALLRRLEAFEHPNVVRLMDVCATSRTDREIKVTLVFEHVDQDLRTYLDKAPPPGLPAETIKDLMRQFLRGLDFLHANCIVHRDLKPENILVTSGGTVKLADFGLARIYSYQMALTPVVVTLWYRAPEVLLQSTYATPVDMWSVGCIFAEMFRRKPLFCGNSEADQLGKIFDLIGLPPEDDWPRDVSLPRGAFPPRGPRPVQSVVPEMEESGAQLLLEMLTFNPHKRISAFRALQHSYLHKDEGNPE
Chain of Glycogen synthase kinase-3 alpha (Homo sapiens) (P49840 2-483 limits assumed): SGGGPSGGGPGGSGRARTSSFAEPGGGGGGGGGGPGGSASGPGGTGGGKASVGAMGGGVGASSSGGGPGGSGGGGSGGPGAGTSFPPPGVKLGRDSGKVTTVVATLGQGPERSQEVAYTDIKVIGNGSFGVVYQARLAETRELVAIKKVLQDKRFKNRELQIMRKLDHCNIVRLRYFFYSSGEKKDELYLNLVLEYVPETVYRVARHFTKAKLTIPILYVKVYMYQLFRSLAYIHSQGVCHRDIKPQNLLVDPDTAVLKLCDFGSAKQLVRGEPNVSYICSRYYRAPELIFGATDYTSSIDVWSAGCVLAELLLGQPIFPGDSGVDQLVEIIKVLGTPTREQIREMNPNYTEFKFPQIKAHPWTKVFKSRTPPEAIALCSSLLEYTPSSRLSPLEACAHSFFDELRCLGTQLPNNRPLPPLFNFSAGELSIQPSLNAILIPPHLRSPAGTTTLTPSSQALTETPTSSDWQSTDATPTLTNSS
Chain of Dual specificity protein kinase CLK2 (Homo sapiens) (P49760 whole entry, looked up): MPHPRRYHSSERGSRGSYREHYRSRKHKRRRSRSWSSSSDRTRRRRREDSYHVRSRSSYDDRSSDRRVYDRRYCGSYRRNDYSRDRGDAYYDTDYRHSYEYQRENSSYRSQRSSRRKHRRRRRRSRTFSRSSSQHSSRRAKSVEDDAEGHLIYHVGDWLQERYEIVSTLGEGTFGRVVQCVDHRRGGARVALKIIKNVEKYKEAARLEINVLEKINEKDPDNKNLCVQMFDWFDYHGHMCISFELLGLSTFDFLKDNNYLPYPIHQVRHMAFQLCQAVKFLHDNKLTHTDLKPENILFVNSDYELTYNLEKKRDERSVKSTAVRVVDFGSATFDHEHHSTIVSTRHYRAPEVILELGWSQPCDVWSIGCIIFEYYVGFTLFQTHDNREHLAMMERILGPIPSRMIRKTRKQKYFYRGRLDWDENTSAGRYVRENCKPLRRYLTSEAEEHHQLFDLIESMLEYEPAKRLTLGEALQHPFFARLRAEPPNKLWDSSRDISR
Chain of CDK3/Cyclin E (Homo sapiens) (P24864 whole entry, looked up): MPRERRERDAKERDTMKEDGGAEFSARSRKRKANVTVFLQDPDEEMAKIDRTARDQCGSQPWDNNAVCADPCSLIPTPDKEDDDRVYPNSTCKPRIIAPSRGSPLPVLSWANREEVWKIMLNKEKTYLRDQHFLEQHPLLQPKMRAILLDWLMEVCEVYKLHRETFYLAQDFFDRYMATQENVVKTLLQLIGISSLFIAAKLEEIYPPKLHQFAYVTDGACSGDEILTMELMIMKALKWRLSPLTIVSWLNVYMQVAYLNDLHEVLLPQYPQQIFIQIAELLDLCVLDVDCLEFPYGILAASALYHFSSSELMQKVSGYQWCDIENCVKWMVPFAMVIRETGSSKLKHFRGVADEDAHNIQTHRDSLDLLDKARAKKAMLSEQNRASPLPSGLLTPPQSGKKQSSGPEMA
Chain of CDK3/Cyclin E (Homo sapiens) (Q00526 whole entry, looked up): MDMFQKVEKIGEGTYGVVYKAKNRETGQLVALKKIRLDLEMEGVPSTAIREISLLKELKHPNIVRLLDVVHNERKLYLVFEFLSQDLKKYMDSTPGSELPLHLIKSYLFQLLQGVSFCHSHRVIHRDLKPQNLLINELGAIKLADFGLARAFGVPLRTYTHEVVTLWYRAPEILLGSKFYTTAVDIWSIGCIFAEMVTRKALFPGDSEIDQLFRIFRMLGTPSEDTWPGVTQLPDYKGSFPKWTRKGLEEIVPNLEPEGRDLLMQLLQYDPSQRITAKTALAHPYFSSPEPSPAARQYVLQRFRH
Chain of Cyclin-dependent kinase 6 (Homo sapiens) (Q00534 whole entry): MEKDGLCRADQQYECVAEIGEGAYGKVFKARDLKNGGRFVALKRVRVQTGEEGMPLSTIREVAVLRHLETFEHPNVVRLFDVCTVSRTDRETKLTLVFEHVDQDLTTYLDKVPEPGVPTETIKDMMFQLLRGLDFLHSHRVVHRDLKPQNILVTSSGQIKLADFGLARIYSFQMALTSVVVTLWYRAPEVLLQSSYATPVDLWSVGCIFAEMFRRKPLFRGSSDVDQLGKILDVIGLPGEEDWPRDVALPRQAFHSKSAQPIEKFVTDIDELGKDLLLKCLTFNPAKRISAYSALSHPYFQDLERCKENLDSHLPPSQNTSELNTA
Chain of Cyclin-dependent kinase 5 (Homo sapiens) (Q00535 whole entry, looked up): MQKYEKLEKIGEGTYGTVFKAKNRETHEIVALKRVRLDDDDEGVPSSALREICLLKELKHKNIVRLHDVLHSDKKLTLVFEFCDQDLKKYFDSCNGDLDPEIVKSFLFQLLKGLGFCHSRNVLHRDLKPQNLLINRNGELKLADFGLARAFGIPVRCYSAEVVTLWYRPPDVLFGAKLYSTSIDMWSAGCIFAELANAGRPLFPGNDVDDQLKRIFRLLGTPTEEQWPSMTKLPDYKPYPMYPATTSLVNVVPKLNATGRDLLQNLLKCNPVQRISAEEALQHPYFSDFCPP
Chain of Dual specificity protein kinase CLK3 (Homo sapiens) (P49761 whole entry, looked up): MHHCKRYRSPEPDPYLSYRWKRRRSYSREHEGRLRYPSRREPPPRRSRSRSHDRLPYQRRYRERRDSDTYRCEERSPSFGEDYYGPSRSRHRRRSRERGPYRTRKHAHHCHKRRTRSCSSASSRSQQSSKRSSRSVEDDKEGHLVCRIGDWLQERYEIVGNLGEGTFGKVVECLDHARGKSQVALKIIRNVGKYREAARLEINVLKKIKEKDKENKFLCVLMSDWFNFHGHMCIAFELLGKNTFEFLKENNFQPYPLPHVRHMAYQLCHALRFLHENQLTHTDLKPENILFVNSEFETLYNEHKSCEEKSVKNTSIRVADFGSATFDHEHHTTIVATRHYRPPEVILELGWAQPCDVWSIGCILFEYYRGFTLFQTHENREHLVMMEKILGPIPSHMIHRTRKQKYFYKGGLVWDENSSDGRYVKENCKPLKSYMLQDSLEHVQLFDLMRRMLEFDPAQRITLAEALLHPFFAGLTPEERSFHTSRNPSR

Row | SMILES | inhibition [1] | inhibition [2] | inhibition [3] | inhibition [4] | inhibition [5] | inhibition [6] | inhibition [7] | inhibition [8] | inhibition [9] | inhibition [10] | inhibition [11] | inhibition [12] | inhibition [13] | inhibition [14] | inhibition [15] | inhibition [16] | inhibition [17] | inhibition [18] | inhibition [19] | inhibition [20]
1 | Cc1cc(O)cc(C)c1/C=C/c1cncc(C(=O)OC(C)(C)C)c1 | 1.16% | 2.59% | 3.59% | 0.74% | 2.53% | 3.38% | 5.01% | 0.65% | 0.81% | 3.45% | 6.2% | 5.61% | 8.73% | 3.58% | 7.3% | 1.52% | 3.56% | 4.43% | 8.44% | 4.6%
2 | CN(c1ccc(NC(=O)NCCN2CCOCC2)cc1)c1ccnc(Nc2ccc(CS(C)(=O)=O)cc2)n1 | 0.92% | 0.98% | 2.06% | 0.44% | 2.44% | 5.26% | 4.21% | -0.8% | 2.52% | 0.77% | 1.43% | 1.69% | 3.45% | -0.71% | 2.44% | 1.44% | 3.05% | 4.05% | 8.02% | 4.49%
3 | Cc1cc(O)cc(C)c1/C=C/c1cncc(C(N)=O)c1 | 1.41% | 2.84% | 3.26% | 0.63% | 1.61% | 3.58% | 4.03% | -0.7% | 2.41% | 1.21% | 3.45% | 2.36% | 6.61% | 0.87% | 2.81% | 1.62% | 3.99% | 1.54% | 4.08% | 1.76%
4 | Nc1ncnc2occ(-c3ccc(NC(=O)Nc4cc(C(F)(F)F)ccc4F)cc3)c12 | 26.3% and 17% | 2.18% and -1.12% | 7.72% and 1.95% | 2.15% and 1.3% | 10.4% and 4.77% | 2.49% and -1.62% | 6.94% and -0.12% | -0.16% and 0.05% | 2.32% and 0.92% | -0.08% and 0.74% | 2.26% and 0.21% | 1.15% and 1.58% | 4.22% and 0.86% | 1.3% and 0.83% | 2.57% and 1.79% | 2.49% and -1.01% | 3.45% and -1.47% | 7.6% and 1.13% | 17.5% and 6.32% | 7.23% and 1.21%
5 | COC(=O)Nc1nc2cc(Oc3ccc(NC(=O)Nc4ccccc4)cc3)ccc2[nH]1 | -3.23% | 0.66% | 1.41% | 0.28% | 0.86% | 0.73% | -1.23% | 1.75% | -1.36% | 1.37% | 2% | 0.64% | 2.92% | -0.93% | 1.92% | 0.59% | 0.89% | 4.23% | 8.26% | 3.5%
6 | O=C(O[C@H]1CN[C@H](C#Cc2cc3ncnc(Nc4ccc5c(ccn5Cc5cc(F)ccc5F)c4)c3s2)C1)N1CCOCC1 | -2.16% | 2.17% | 1.93% | 1.09% | 0.14% | -1.14% | 1.5% | 1.29% | 0.52% | 1.27% | 1.89% | 2.29% | 4.73% | 0.4% | -1.92% | 3.27% | 2.77% | 3.38% | 6.08% | 1.76%
7 | CC(C)c1ccc(-c2cc(-c3c[nH]nc3-c3ccccn3)ccn2)cc1 | -1.28% | 1.25% | 1.46% | 0.18% | 0.36% | -1.5% | 1.16% | 0.9% | -0.14% | 0.15% | 0.76% | 0.59% | 2.33% | 0.57% | 1.3% | 0.98% | 0.3% | 0.61% | 2.95% | -0.15%
